Results from PubChem BioAssay.
Measured potencies and affinities stand elsewhere. Results filed as inconclusive are left out. Active and inactive are the calls of the source. Unless noted, no rule for the calls is given here.

Key:
[1] = cytotoxicity in IOSE-T80 ovarian epithelial cells, dose response, selectivity assay for PAX8 inhibitor project, cell-based, cherry-pick (AID 687032;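 active = fitted half-maximal concentration for viability loss no higher than twice the top valid dose, in every repeat run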;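 also: cells exposed to compound for 96 h before reading; 0% = neutral control wells and -100% = 2 µM mitoxantrone kill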)
[2] = inhibitors of CMV-promoter luciferase reporter, dose response, counter-screen for Pax8 inhibitor project, cell-based, HEK293, luminescence, dry powder (AID 743020;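 active = signal-lowering compounds whose fitted half-maximal concentration is at or below twice the top tested dose in every run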;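 also: HEK293 cells stably expressing the CMV luciferase reporter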)
[3] = IGROV1 ovarian cancer cell cytotoxicity, dose response, PAX8 inhibitor project, plate reader, dry powder samples (AID 743043);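 also: more negative means fewer viable cells or more cytotoxicity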
[4] = NIH:OVCAR-3 ovarian cancer cell cytotoxicity, dose response, PAX8 inhibitor project, plate reader, dry powder samples (AID 743044); conditions: max activity: at 35 µM, hits give low values unless noted
[5] = IOSE-T80 ovarian epithelial cell cytotoxicity, dose response, cytotoxicity control for PAX8 inhibitor project, plate reader, dry powder samples (AID 743045);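 also: 0% = neutral control median and -100% = positive control median; more negative values mean more cell killing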
[6] = A2780 ovarian cancer cell cytotoxicity, dose response, cytotoxicity control, plate reader, dry powder samples (AID 743046);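 also: 0% = neutral control wells and -100% = cytotoxic reference compound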
[7] = non-specific cell cytotoxicity, dose response, cytotoxicity control for PAX8 inhibitor project, plate reader, dry powder samples (AID 743021)
[8] = A549 cell cytotoxicity, dose response, cytotoxicity control, plate reader, cherry-pick, antagonist series (AID 743412);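 also: 0% = neutral control wells and -100% = positive control wells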
[9] = cytotoxicity in OVCAR8 ovarian cancer cells, dose response, PAX8 project, cell-based, plate reader, dry powder samples (AID 743197)
[10] = HepG2 cell cytotoxicity, dose response, cytotoxicity control, plate reader, cherry-pick, antagonist series (AID 743416);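 also: 0% = neutral control wells and -100% = positive control wells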

Measured: max activity

COc1ccccc1C#Cc1ccc2c(c1)O[C@@H](CN(C)Cc1ccncc1)[C@H](C)CN([C@@H](C)CO)S2(=O)=O
inactive: [1] | [2] | [3] | [4] 20.3% [at 8 µM, hits give low values] | [5] | [6]

C[C@@H]1CN([C@H](C)CO)C(=O)c2cc(NS(=O)(=O)c3ccc(F)cc3)ccc2O[C@@H](C)CCCCO[C@@H]1CN(C)Cc1ccccc1
inactive: [1] | [2] | [3] | [5] | [6]

COc1ccc(S(=O)(=O)N(C)C[C@@H]2OCCCC[C@H](C)Oc3ccc(NS(=O)(=O)c4ccccc4)cc3C(=O)N([C@H](C)CO)C[C@H]2C)cc1
inactive: [1] | [2] | [7] | [5] | [6]

C[C@@H]1CN([C@H](C)CO)C(=O)c2cc(NC(=O)Nc3ccccc3)ccc2O[C@@H](C)CCCCO[C@@H]1CN(C)Cc1ccc(Cl)c(Cl)c1
inactive: [1] | [3]

N#C[C@@H]1[C@H](c2ccc(C#Cc3cccc(F)c3)cc2)[C@@H](CO)N1C(=O)C1CCCC1
inactive: [8]

C[C@H](CO)N1C[C@H](C)[C@H](CN(C)S(=O)(=O)c2ccc(Cl)cc2)OCCCC[C@H](C)Oc2ccc(NC(=O)Nc3ccc(C(F)(F)F)cc3)cc2C1=O
inactive: [2] | [3] | [5] | [9]

C=C(C(=O)c1ccccc1)C(C(=C)C(=O)c1ccccc1)c1ccc(OC)cc1
inactive: [7]

C[C@H](CO)N1C[C@H](C)[C@H](CN(C)Cc2ccc(C(F)(F)F)cc2)OCCCC[C@H](C)Oc2ccc(NS(=O)(=O)c3ccccc3)cc2C1=O
inactive: [2] | [5] | [6]

CCCn1c(C)cc(C(=O)CN2C(=O)c3ccccc3S2(=O)=O)c1C
inactive: [2] | [7] | [3] | [4] | [6] | [10]

C[C@@H]1CN([C@@H](C)CO)C(=O)c2cc(NC(=O)c3ccccc3)ccc2O[C@@H](C)CCCCO[C@@H]1CN(C)Cc1ccc(C(F)(F)F)cc1
inactive: [2] | [7] | [3] | [5] | [6]

C[C@@H]1CN([C@@H](C)CO)C(=O)Cc2cc(NC(=O)NC3CCCCC3)ccc2O[C@@H]1CN(C)Cc1ccc(-c2ccccc2)cc1
inactive: [2] | [7] | [3] | [4] 0% [hits give low values] | [5] | [9]

O=C1c2cccc3cc([N+](=O)[O-])cc(c23)C(=O)N1CCN1CCCC1
inactive: [7]

C[C@H]1CCCCO[C@H](CN(C)Cc2ccc(C(F)(F)F)cc2)[C@@H](C)CN([C@@H](C)CO)C(=O)c2cc(NC(=O)c3ccccc3)ccc2O1
inactive: [2] | [7] | [5] | [6] | [9]

C[C@@H]1CCCCO[C@@H](CN(C)C(=O)Nc2cccc3ccccc23)[C@H](C)CN([C@H](C)CO)C(=O)c2cc(NS(=O)(=O)c3ccc(F)cc3)ccc2O1
inactive: [2] | [7] | [4] 12.2% [at 0.26 µM, hits give low values] | [5] | [6]

Cc1ccc2c(c1)c1c3n2CCN(CC(N)=O)C3CCC1 (centres undefined)
inactive: [7]

C=C1C(=O)C2=CC1CCC(=O)C1(C)CCC(OC(C)=O)C(C)(C)C1CC2O (centres undefined)
inactive: [7]

COc1cccc(-c2ccc([C@H]3[C@@H](CO)N(C(=O)Cc4ccccc4)[C@H]3C#N)cc2)c1
inactive: [2] | [7] | [3] | [5] | [9]

Oc1cccc2cc(Nc3ccccc3)cnc12
inactive: [7]

COc1ccc(S(=O)(=O)Nc2ccc3c(c2)C(=O)N([C@@H](C)CO)C[C@H](C)[C@@H](CN(C)Cc2ccc(C(F)(F)F)cc2)OCCCC[C@H](C)O3)cc1
inactive: [2] | [7] | [5] | [6]

Cc1noc(C)c1S(=O)(=O)N(C)C[C@H]1OCCCC[C@@H](C)Oc2ccc(NS(=O)(=O)c3ccc(Cl)cc3)cc2C(=O)N([C@@H](C)CO)C[C@@H]1C
inactive: [2] | [7] | [3] | [5]

Cc1ccccc1CNC(=O)C1CCCN(c2nnc(C)c3c(C)n(-c4ccccc4)nc23)C1 (centres undefined)
inactive: [2] | [7] | [6]
